From PubChem BioAssay (NCATS)
Inconclusive results are not listed. Calls of active or inactive are those of the source. Unless noted, the call rests on the fitted dose curve. Bridge positions count the residues as written; N and C are the ends. Square brackets hold non-standard residues; d marks the D form. Peptide text beside a SMILES is read from it. hArg = N=C(N)NCCCC[C@H](N)C(=O)O; Mpa = O=C(O)CCS

Tests used:
[1] = qHTS for Inhibitors of the Functional Ribonucleoprotein Complex (vRNP) of Lassa (LASV) Arenavirus: LASV Primary Screen - GLuc reporter signal (AID 1347082; calls by dose curve; tested in HEK293 reporter line; further: nearly all actives have a fitted effect of over 60% in size)
[2] = qHTS for Inhibitors of the Functional Ribonucleoprotein Complex (vRNP) of Lassa (LASV) Arenavirus: Viability assay - alamar blue signal for LASV Primary Screen (AID 1347083; calls by dose curve; tested in HEK293 reporter line; further: nearly all actives have a fitted effect of over 80% in size)
[3] = qHTS for Inhibitors of the Functional Ribonucleoprotein Complex (vRNP) of Lymphocytic Choriomeningitis Arenaviruses (LCMV): Viability assay - alamar blue signal for LCMV Primary Screen (AID 1347085; calls by dose curve; tested in HEK293 reporter line; further: nearly all actives have a fitted effect of over 80% in size)
[4] = target: Nucleoprotein (Lymphocytic choriomeningitis virus (strain Armstrong)) (UniProt P09992); test: qHTS for Inhibitors of the Functional Ribonucleoprotein Complex (vRNP) of Lymphocytic Choriomeningitis Arenaviruses (LCMV): LCMV Primary Screen - GLuc reporter signal (AID 1347086); further: nearly all actives have a fitted effect of over 70% in size

Measured: Potency
Further: series mostly up to about 57 µM.

Sequence of Nucleoprotein (Lymphocytic choriomeningitis virus (strain Armstrong)) (P09992 whole entry, looked up): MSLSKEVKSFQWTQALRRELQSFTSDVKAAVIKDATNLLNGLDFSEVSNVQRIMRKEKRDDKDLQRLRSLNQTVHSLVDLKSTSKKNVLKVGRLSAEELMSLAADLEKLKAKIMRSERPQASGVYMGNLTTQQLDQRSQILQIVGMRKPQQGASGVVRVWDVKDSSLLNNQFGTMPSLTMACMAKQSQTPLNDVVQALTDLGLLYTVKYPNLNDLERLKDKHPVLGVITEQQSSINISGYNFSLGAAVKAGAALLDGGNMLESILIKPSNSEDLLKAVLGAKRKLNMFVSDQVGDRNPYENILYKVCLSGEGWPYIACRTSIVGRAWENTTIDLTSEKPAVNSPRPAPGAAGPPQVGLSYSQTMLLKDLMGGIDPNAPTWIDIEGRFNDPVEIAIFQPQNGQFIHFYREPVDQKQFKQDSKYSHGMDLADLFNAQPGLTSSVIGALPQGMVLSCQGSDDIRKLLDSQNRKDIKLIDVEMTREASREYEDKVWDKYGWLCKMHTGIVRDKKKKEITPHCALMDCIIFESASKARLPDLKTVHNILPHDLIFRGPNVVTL

C=CCCCCCCCCC(=O)O
inactive: [1] | [2] | [3] | [4]

O=c1cc(CO)occ1O
inactive: [1] | [2] | [3] | [4]

CCN(CC)CC1CCCCN1CC(=O)N1c2ccccc2C(=O)Nc2cccnc21 (stereo not given)
inactive: [1] | [2] | [3] | [4]

COc1cc2[nH]c(=O)[nH]c(=O)c2cc1OC
inactive: [1] | [2] | [3] | [4]

CN1[C@@H]2CC[C@H]1CC(NC(=O)n1c(=O)[nH]c3ccccc31)C2 (stereo not given in full)
inactive: [1] | [2] | [3] | [4]

CCOc1ccccc1C(N)=O
inactive: [1] | [2] | [3] | [4]

CN(C)C(=O)Oc1cccc([N+](C)(C)C)c1
inactive: [1] | [2] | [3] | [4]

CC1CC(OC(=O)C(O)c2ccccc2)CC(C)(C)N1C (stereo not given)
inactive: [1] | [2] | [3] | [4]

CCc1cccc2c3c([nH]c12)C(CC)(CC(=O)O)OCC3 (stereo not given)
inactive: [1] | [2] | [3] | [4]

CCOC(=O)C1=C[C@]2(CC)CCCN3CCc4c(n1c1ccccc41)[C@@H]32
inactive: [1] | [2] | [3] | [4]

CC(C(=O)O)c1ccc(CC2CCCC2=O)cc1 (stereo not given)
inactive: [1] | [2] | [3] | [4]

CN1CCN(C2=Nc3ccccc3Sc3ccc(Cl)cc32)CC1
inactive: [1] | [2] | [3] | [4]

CN1C(=O)CC(c2ccccc2)C1=O (stereo not given)
inactive: [1] | [2] | [3] | [4]

NS(=O)(=O)c1cc2c(cc1Cl)NCNS2(=O)=O
inactive: [1] | [2] | [3] | [4]

O=C(OCC(O)CO)c1ccccc1Nc1ccnc2c(C(F)(F)F)cccc12 (stereo not given)
inactive: [1] | [2] | [3] | [4]

CCCC(=O)OC[C@@H](OC(=O)CCC)[C@@H](OC(=O)CCC)[C@H](Cn1c2nc(=O)[nH]c(=O)c-2nc2cc(C)c(C)cc21)OC(=O)CCC
inactive: [1] | [2] | [3] | [4]

c1ccc(CN(CC2=NCCN2)c2ccccc2)cc1
inactive: [1] | [2] | [3] | [4]

CCOC(=O)[C@H](CCc1ccccc1)N[C@H]1CCc2ccccc2N(CC(=O)O)C1=O
inactive: [1] | [2] | [3] | [4]

CC1CCCCN1CCCOC(=O)c1ccc(OC2CCCCC2)cc1 (stereo not given)
inactive: [1] | [2] | [3] | [4]

CC(NC(CCc1ccccc1)C(=O)O)C(=O)N1C(=O)N(C)CC1C(=O)O (stereo not given)
inactive: [1] | [2] | [3] | [4]

NC(=O)Cc1cccc(C(=O)c2ccccc2)c1N
inactive: [1] | [2] | [3] | [4]

O=c1[nH]sc2cc(Cl)ccc12
inactive: [1] | [2] | [3] | [4]

OC(CCN1CCCCC1)(c1ccccc1)C1CC2C=CC1C2 (stereo not given)
inactive: [1] | [2] | [3] | [4]

CCN(CC)CCOC(=O)C(c1ccccc1)C1CCCCC1 (stereo not given)
inactive: [1] | [2] | [3] | [4]

O=C(Nc1ccc([N+](=O)[O-])cc1)Nc1ccc([N+](=O)[O-])cc1
inactive: [1] | [2] | [3] | [4]

CC(=O)OCC(=O)[C@@]12N=C(C)O[C@@H]1C[C@H]1[C@@H]3CCC4=CC(=O)C=C[C@]4(C)[C@H]3[C@@H](O)C[C@@]12C
inactive: [1] | [2] | [3] | [4]

COc1nc(C)nc(Cl)c1NC1=NCCN1
inactive: [1] | [2] | [3] | [4]

CN1CCC(N(Cc2cccs2)c2ccccc2)CC1
inactive: [1] | [2] | [3] | [4]

CCCCC(=O)O[C@]1(C(=O)CO)[C@@H](C)C[C@H]2[C@@H]3CCC4=CC(=O)C=C[C@]4(C)[C@@]3(F)[C@@H](O)C[C@@]21C
inactive: [1] | [2] | [3] | [4]

CCOc1ccccc1O[C@H](c1ccccc1)[C@H]1CNCCO1
inactive: [1] | [2] | [3] | [4]

NC(=O)[C@@H]1CSSCCC(=O)N[C@@H](CCCCN=C(N)N)C(=O)NCC(=O)N[C@@H](CC(=O)O)C(=O)N[C@@H](Cc2c[nH]c3ccccc23)C(=O)N2CCC[C@H]2C(=O)N1 ([Mpa][hArg]GDWPC-NH2; disulfide 1-7)
inactive: [1] | [2] | [3] | [4]

CC1(C)O[C@@H]2C[C@H]3[C@@H]4C[C@H](F)C5=CC(=O)C=C[C@]5(C)[C@H]4[C@@H](O)C[C@]3(C)[C@]2(C(=O)CO)O1
inactive: [1] | [2] | [3] | [4]

Cc1cccc(N(C)C(=S)Oc2ccc3c(c2)C2CCC3C2)c1 (stereo not given)
inactive: [1] | [2] | [3] | [4]

CC(C)c1cc2c(cc1S(=O)(=O)O)[C@@]1(C)CCC[C@@](C)(C(=O)O)[C@@H]1CC2
inactive: [1] | [2] | [3] | [4]

CN1CC(=O)N2[C@H](c3ccc4c(c3)OCO4)c3[nH]c4ccccc4c3C[C@@H]2C1=O
inactive: [1] | [2] | [3] | [4]

CC(=O)O[C@H]1C[C@@H]2CC[C@@H]3[C@H](CC[C@@]4(C)[C@H]3C[C@H]([N+]3(C)CCCCC3)[C@@H]4OC(C)=O)[C@@]2(C)C[C@@H]1N1CCCCC1
inactive: [1] | [2] | [3] | [4]

CCCC(=O)O[C@]1(C(=O)CCl)[C@@H](C)C[C@H]2[C@@H]3CCC4=CC(=O)C=C[C@]4(C)[C@@]3(F)C(=O)C[C@@]21C
inactive: [1] | [2] | [3] | [4]

CCCCCC(N)=O
inactive: [1] | [2] | [3] | [4]

C[N+]1(CC2COC(c3ccccc3)(c3ccccc3)O2)CCCCC1 (stereo not given)
inactive: [1] | [2] | [3] | [4]

CCCCN1CCCC[C@H]1C(=O)Nc1c(C)cccc1C
inactive: [1] | [2] | [3] | [4]

CC(=O)NC(Cc1ccccc1)C(=O)O (stereo not given)
inactive: [1] | [2] | [3] | [4]

Oc1c(I)cc(Cl)c2cccnc12
inactive: [1] | [2] | [3] | [4]

Cc1cc(C(C)(C)C)c(O)c(C(C)(C)C)c1
inactive: [1] | [2] | [3] | [4]

Nc1c2c(nc3ccccc13)CCCC2
inactive: [1] | [2] | [3] | [4]

CC(C)Cn1cnc2c1c(=O)n(C)c(=O)n2C
inactive: [1] | [2] | [3] | [4]

CCc1cc(Cl)c(OC)c(C(=O)NC[C@@H]2CCCN2CC)c1O
inactive: [1] | [2] | [3] | [4]

CC(=O)OCC1=C(C(=O)O)N2C(=O)[C@@H](NC(=O)CSc3ccncc3)[C@H]2SC1
inactive: [1] | [2] | [3] | [4]

CCC(=O)Oc1ccc2c(c1)CC[C@@H]1[C@@H]2CC[C@@]2(C)[C@H]1C[C@@H](OC(=O)CC)[C@@H]2OC(=O)CC
inactive: [1] | [2] | [3] | [4]

CCCCCCCCOc1ccccc1C(=O)Nc1ccc(C(=O)OCC[N+](C)(CC)CC)cc1
inactive: [1] | [2] | [3] | [4]

CC1CCc2cc(F)cc3c(=O)c(C(=O)O)cn1c23 (stereo not given)
inactive: [1] | [2] | [3] | [4]

OC[C@H]1O[C@@H](O[C@@H]2[C@@H](CO)O[C@](O)(CO)[C@H]2O)[C@H](O)[C@@H](O)[C@H]1O
inactive: [1] | [2] | [3] | [4]

CC(C)NCCCC1(C(N)=O)c2ccccc2-c2ccccc21
inactive: [1] | [2] | [3] | [4]

Cc1cc(NC(=O)C2=C(O)c3ccccc3S(=O)(=O)N2C)no1
inactive: [1] | [2] | [3] | [4]

O=C(NCC1CN(c2ccc(N3CCOCC3=O)cc2)C(=O)O1)c1ccc(Cl)s1 (stereo not given)
inactive: [1] | [2] | [3] | [4]

O=C(CCNNC(=O)c1ccncc1)NCc1ccccc1
inactive: [1] | [2] | [3] | [4]

CCCCC/C=C\C/C=C\CCCCCCCC(=O)NC(C)c1ccccc1 (stereo not given)
inactive: [1] | [2] | [3] | [4]

O=C(Cn1ccnc1[N+](=O)[O-])NCCO
inactive: [1] | [2] | [3] | [4]

COc1cc(C(=O)OCCCN2CCCN(CCCOC(=O)c3cc(OC)c(OC)c(OC)c3)CC2)cc(OC)c1OC
inactive: [1] | [2] | [3] | [4]

CCC(CC)(CC(=O)Nc1cccc(/C=C/c2nc(C3CCC3)cs2)c1)C(=O)O
inactive: [1] | [2] | [3] | [4]

CC1=C(C)C(=O)C(C(CCCCCC(=O)O)c2ccccc2)=C(C)C1=O (stereo not given)
inactive: [1] | [2] | [3] | [4]
